# Shown are actives, neighbours in structure and some others; about 19% of the full set was active somewhere.
# LASV entry inh = blocks Lassa virus binding to or entry into cells; actives 1.2% (n = 300,000); AID 540256; Lassa virus pseudotype entry inhibition, cell reporter; Potency, µM (top dose mostly 37.9 µM), inactives show top-dose activity change, negative = inhibition, actives largely listed as inhibitors; calls by dose curve; tested in HEK293 cells; also: potency is read from the fitted curve at half-maximal effect; % is scaled to controls: 0 for no effect and ±100 for the full control effect; nearly all actives have a fitted effect of over 50% in size
# Pf growth 96h = inhibits malaria parasite growth, 96 h | P. falciparum luciferase reporter growth, 96 h | Potency, µM (top dose mostly 28.7 µM), for inactives: top-dose activity change, negative = inhibition, actives largely listed as inhibitors | actives 6.9% (n = 320,000); also: potency is read from the fitted curve at half-maximal effect; % is scaled to controls: 0 for no effect and ±100 for the full control effect
#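 Two-generation exposure (96 h) targets delayed-death phenotype. Reporter parasites carrying integrated firefly luciferase, in red cells at 2% hematocrit and 0.05% parasitemia final, kept at 37 C, 5% CO2; luminescence loss indicates inhibition.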
# Marburg entry inh = inhibitors of Marburg virus binding or cell entry; Marburg virus pseudotyped entry inhibition, cell reporter; Potency, µM (highest dose often 37.8 µM), for inactives: at the highest dose activity change, negative = inhibition, actives largely listed as inhibitors; actives 1.8% (n = 300,000); calls by dose curve; tested in HEK293 cells; also: potency is read from the fitted curve at half-maximal effect; % is scaled to controls: 0 for no effect and ±100 for the full control effect
# CHX counter = affects cycloheximide protein synthesis inhibition readout, counter-screen | cell reporter, cycloheximide protein synthesis inhibition counterscreen | max response, % | actives 12% (n = 300,000); in the data active = max response mostly above about 13%, no sharp cut-off; inactive = mostly below about 14%; also: read at 38.3 µM for the half of the compounds with a filed dose; 0% is about no effect
# Pf growth 48h = P. falciparum growth inhibition at 48 hours (one generation) | P. falciparum luciferase growth in erythrocytes, 48 h | Potency, µM (highest dose often 28.7 µM), for the others: at the top dose activity change, negative = inhibition, most hits filed as inhibitors | actives 5.9% (n = 310,000) | AID 504832; also: potency is read from the fitted curve at half-maximal effect; % is scaled to controls: 0 for no effect and ±100 for the full control effect
#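 First compound was added to culture medium, then infected red cells at 0.1% parasitemia and 2% hematocrit (final). After incubation at 37 C under 5% CO2, luciferase detection reagent was dispensed and light output recorded.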
# Shiga inhibitor = inhibitors of Shiga toxin in Vero cells; Vero cells, Shiga toxin protein synthesis inhibition reporter; inhibition, % at 38.7 µM; actives 9.2% (n = 290,000); in the data active = inhibition mostly above about 28%, no sharp cut-off; inactive = mostly below about 43%; also: 0% is about no effect
# An asterisk follows results filed as active; ? = inconclusive; . = not tested or not shown; [ ] = another dose, or the depositor's remark. Unless noted, calls follow the shape of the dose curve; as a rule, active = well fitted inhibition curve with a large enough effect; inconclusive = small, poorly fitted or top-dose-only effect, or another doubt; inactive = no such curve, though single readings can be large or run the other way.
SMILES,LASV entry inh,Pf growth 96h,Marburg entry inh,CHX counter,Pf growth 48h,Shiga inhibitor
CN1c2ccsc2C(=O)/C(=C\Nc2cccc(C(F)(F)F)c2)S1(=O)=O,18%,14%,3%,-2,2%,-10
COC(=O)c1ccc(NC(=O)CSc2nc3ccc(N4C(=O)C5C6C=CC(C6)C5C4=O)cc3s2)cc1 (stereo unspecified),?,9.3µM*,?,23*,?,4
O=C(CCSc1nnc(-c2ccco2)o1)Nc1ccc(Cl)cc1,-17%,27%,-3%,10,-3%,19
CCOC(=O)c1ccc(NC(=O)Cn2nc3c4ccccc4n(Cc4cccc(F)c4)cc-3c2=O)cc1,0%[46.1 µM],.,.,.,.,.
O=C(Nc1ccc2nc(-c3ccccc3)[nH]c2c1)c1cccs1,-16%,?,-4%,32*,.,39
Cc1ccc(-n2nc(C)c3c2OC(N)=C(C#N)C3c2ccoc2)cc1 (stereo unspecified),-3%,.,0%,25*,.,52
COc1ccc(CC(=O)NCc2n[nH]c(=S)n2-c2ccccc2)cc1,.,0%,.,-1,-2%,-15
CCc1c(C)nc2ncnn2c1Nc1ccc(C(C)=O)cc1,?,.,?,46*,63%,109*
CC(C)(C)c1cc(NC(=O)Nc2ccc(Br)cc2Cl)no1,16%[46.1 µM],13µM*,?,16*,-27%,61*
CCN(CC)S(=O)(=O)c1ccc2[nH]cc(C(=O)NCCCN3CCCCC3C)c(=O)c2c1 (stereo unspecified),-13%,.,9%,1,10µM*,-11
Cc1ccsc1/C=N/n1c(-c2ccccc2)n[nH]c1=S,2%,?,?,1,10%,-9
Cc1ccc(/C=C2\SC(=S)N(CCCC(=O)NNC(=O)c3ccccc3O)C2=O)cc1,.,?,.,-6,?,-26
Cc1cccc(-c2nnc(SCC(=O)Nc3cc(C)on3)n2C)c1,3%[46.1 µM],8%,-17%[46.1 µM],1,3%,-8
COCCn1c(SCC(=O)c2ccc(C)cc2)nc2cc(C(=O)NC3CCCC3)ccc2c1=O,9%[46.1 µM],.,.,.,.,.
COc1ccc([C@]2(C(C)C)ON(c3ccccc3C(F)(F)F)C2=O)cc1,.,2.1µM*,.,.,1µM*,.
Clc1ccccc1CSc1snnc1-c1ccccc1,?,1%,3%,38*,14%,64*
COc1ccc(/C=N/NC(=O)c2cccc(OC(F)(F)C(F)F)c2)cc1O,?,21%,30%,2,21%,-1
CN1CCN(CCCN2c3ccccc3Sc3ccc(S(=O)(=O)N(C)C)cc32)CC1,.,3.6µM*,.,.,13µM*,.
CC(C)CC1Nc2ncnc(N3CCCCC3)c2N(Cc2ccccc2)C1=O (stereo unspecified),.,?,.,.,12µM*,.
O=C(NCc1ccccc1)C12CN(Cc3ccccc3)CC1C(c1cccc([N+](=O)[O-])c1)=NO2 (stereo unspecified),.,1%,.,-1,?,-15
O=C(/C=C/c1ccco1)Nc1ccccc1N1CCOCC1,5%,27%,-1%,1,17%,-5
CSCCC(NC(=O)c1ccccc1Cl)C(=O)N1CCC1 (stereo unspecified),17%,6%,4%,.,4%,.
O=C(NCc1ccccc1)c1nc2c(nnn2Cc2cccc(Cl)c2)c(=O)[nH]1,-2%,2.9µM*,-21%,-4,-18%,-2
CC(=O)c1cccc(NC(=O)Cn2cnc(S(=O)(=O)N3CCc4ccccc43)c2)c1,.,?,.,-3,-4%,-3
CCOC(=O)CNC(=O)c1ccc2c(c1)OCCO2,0%,?,23%,46*,74%,59*
SMILES,LASV entry inh,Pf growth 96h,Marburg entry inh,CHX counter,Pf growth 48h,Shiga inhibitor
CC(NC(c1ccccc1)c1ccccc1)C(=O)N1CCCc2ccccc21 (stereo unspecified),?,10µM*,-37%,-3,10µM*,9
COc1ccc(-c2c[n+](CC(=O)N3c4ccccc4Sc4ccccc43)c3n2CCC3)cc1,-20%,1.7µM*,-12%,1,2.6µM*,-1
O=C(CCCCCn1c(=S)[nH]c2ccc(N3CCOCC3)cc2c1=O)NC1CCN(Cc2ccccc2)CC1,2%,10%,?,-3,?,8
CC(=NCCCO)c1c(O)n(Cc2ccccc2)c(=O)[nH]c1=O,-6%,-5%,-5%,-3,-6%,1
CC(=O)c1cccc(NC(=O)c2cc(-c3ccco3)on2)c1,4%,-24%,7%[46.1 µM],35*,209%,97*
COc1ccc(CCNC(=O)CCn2c(=O)c3ccccc3n(Cc3ccccc3C)c2=O)cc1OC,-10%[46.1 µM],.,?,.,.,.
CC(C)(C)C(=O)Nc1ccc(S(=O)(=O)N2CCCC2)cc1,-7%,0%,-5%,-4,31%,4
CCc1nnc(NC(=O)CSc2ncnc3c2cnn3-c2ccc(OC)cc2)s1,-26%,0.0037µM*,?,-1,57%,-9
COc1ccc(-c2nn(-c3ccccc3)cc2/C=N/O)cc1,.,6%,.,2,?,9
N#Cc1ccc2c(c1)C[C@]1(c3ccsc3)Oc3c(c(=O)oc4ccccc34)[C@H]2O1,.,.,5%[14.2 µM],.,.,.
c1ccc(-c2nc3nc4ccccc4nc3n2Cc2ccco2)cc1,?,-3%,-12%,82*,-35%,137*
O=c1oc(-c2cccnc2)nc2ccccc12,2%,109%,-28%,-2,-10%,-1
O=C(Cc1ccc(Cl)cc1)NC1CCCCCC1,?,32%,5%,20*,69%,21
Cc1cccc(OC(=O)c2ccc3nccnc3c2)c1,-4%,.,0%,2,-3%,-25
CCOC(=O)c1sc(N(C)C(C)=O)nc1C,20%,?,?,2,-16%,-23
Cn1c(-c2ccsc2)c(-c2cccs2)c2cc(-c3ccc4cc[nH]c4c3)ccc21,.,?,.,.,2.1µM*,.
Cc1ccc(C)c(OCC(O)CN2C(C)CCCC2C)c1 (stereo unspecified),?,.,?,1,?,5
O=C(C1CCCN(S(=O)(=O)c2ccc(Cl)cc2)C1)N(Cc1cccs1)C1CC1 (stereo unspecified),-25%,1%,?,-1,13µM*,13
Cc1c(N=Cc2ccc(-c3ccc(Cl)cc3)o2)c(=O)n(-c2ccccc2)n1C,5%,.,0%,-5,14%,11
COc1cccc(C(=O)O/N=C2\CCS(=O)(=O)c3sccc32)c1,-1%,3%,11%[14.2 µM],9,4%,16
COc1ccc2nc(C)cc(N3CCN(S(=O)(=O)c4ccccc4F)CC3)c2c1,.,9.3µM*,.,.,?,.
O=C(O)CCC(=O)NC1CCCCC1,-12%,-3%,7%,-5,.,-10
CCS(=O)(=O)N1CCC(C(=O)Oc2ccccc2OC)CC1,.,13µM*,.,-1,5%,-15
CC(C)(C)N1CC(C(=O)Nc2ccc(S(N)(=O)=O)cc2)CC1=O (stereo unspecified),.,0%,.,-2,-27%,-8
CC1CC(C)CN(C(=O)COC(=O)c2ccc([N+](=O)[O-])o2)C1 (stereo unspecified),.,5%,.,.,-29%,.
